# Assay results: PubChem BioAssay (EPA / NIEHS)
# Inconclusive results are not listed. Calls of active or inactive are those of the source. How the source made its calls, unless noted: active means hit-call score of the fitted dose curve at least 0.9, where 1 is the maximum; inconclusive means response in the unintended direction; inactive means score below 0.9.
# Columns and labels:
# [1] = target: human Peroxisome Proliferator-activated Receptor delta (PPARd), PPARD (gene 5467) (UniProt Q03181); assay: ATG_PPARd_TRANS: Attagene TRANS-FACTORIAL HepG2 Assay for human Peroxisome Proliferator-activated Receptor delta (PPARd) (AID 2283002)
# Chain of human Peroxisome Proliferator-activated Receptor delta (PPARd), PPARD (gene 5467) (Q03181 whole entry, looked up, the tested form may be a part): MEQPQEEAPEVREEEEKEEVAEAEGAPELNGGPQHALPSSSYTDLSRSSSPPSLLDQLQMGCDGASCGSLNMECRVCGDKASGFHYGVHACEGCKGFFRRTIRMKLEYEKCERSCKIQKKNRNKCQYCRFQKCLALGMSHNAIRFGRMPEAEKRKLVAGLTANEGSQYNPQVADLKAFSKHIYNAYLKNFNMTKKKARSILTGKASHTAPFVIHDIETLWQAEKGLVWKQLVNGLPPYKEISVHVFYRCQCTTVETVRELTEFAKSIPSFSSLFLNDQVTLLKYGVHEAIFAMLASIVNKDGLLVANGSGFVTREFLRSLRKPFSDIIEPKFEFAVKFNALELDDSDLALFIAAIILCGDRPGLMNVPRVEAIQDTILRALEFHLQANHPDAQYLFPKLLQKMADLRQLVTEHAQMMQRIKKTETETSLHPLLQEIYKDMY
# Method in brief: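 Read-out: reporter mRNA induction, quantified by fluorescent RT-PCR products resolved by capillary electrophoresis. Human HepG2 liver cells carried transiently transfected Gal4-UAS reporter constructs with chimeric NR-Gal4 fusions. Cells were dosed for 24 h; DMSO served as baseline.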
# [2] = target: Nuclear receptor subfamily 1 group I member 2 (Homo sapiens) (UniProt O75469); assay: ATG_PXR_TRANS: Attagene TRANS-FACTORIAL HepG2 Assay for human Pregnane X Receptor (PXR) (AID 2283008)
# Chain of Nuclear receptor subfamily 1 group I member 2 (Homo sapiens) (O75469 whole entry, looked up, the tested form may be a part): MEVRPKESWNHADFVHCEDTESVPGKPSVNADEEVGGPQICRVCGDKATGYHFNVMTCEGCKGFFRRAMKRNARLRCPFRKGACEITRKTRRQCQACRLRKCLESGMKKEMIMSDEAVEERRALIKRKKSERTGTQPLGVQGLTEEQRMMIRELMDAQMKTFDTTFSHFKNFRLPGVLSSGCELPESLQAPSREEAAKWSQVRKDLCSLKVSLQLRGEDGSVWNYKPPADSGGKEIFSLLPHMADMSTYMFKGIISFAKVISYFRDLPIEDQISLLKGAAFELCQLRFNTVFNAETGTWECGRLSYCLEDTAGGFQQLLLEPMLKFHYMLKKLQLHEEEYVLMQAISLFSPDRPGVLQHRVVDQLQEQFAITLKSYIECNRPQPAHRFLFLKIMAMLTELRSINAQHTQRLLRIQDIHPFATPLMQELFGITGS
# Method in brief: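 Trans-factorial format: exogenous NR-Gal4 fusion activity, not endogenous factor, in transfected human HepG2 liver cells. After 24 h dosing, RNA isolated, reverse-transcribed, amplified and resolved by capillary electrophoresis; induction scored versus DMSO.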
# [3] = target: human Retinoic Acid Receptor gamma (RARg), RARG (gene 5916) (UniProt P13631); assay: ATG_RARg_TRANS: Attagene TRANS-FACTORIAL HepG2 Assay for human Retinoic Acid Receptor gamma (RARg) (AID 2283009)
# Chain of human Retinoic Acid Receptor gamma (RARg), RARG (gene 5916) (P13631 whole entry, looked up, the tested form may be a part): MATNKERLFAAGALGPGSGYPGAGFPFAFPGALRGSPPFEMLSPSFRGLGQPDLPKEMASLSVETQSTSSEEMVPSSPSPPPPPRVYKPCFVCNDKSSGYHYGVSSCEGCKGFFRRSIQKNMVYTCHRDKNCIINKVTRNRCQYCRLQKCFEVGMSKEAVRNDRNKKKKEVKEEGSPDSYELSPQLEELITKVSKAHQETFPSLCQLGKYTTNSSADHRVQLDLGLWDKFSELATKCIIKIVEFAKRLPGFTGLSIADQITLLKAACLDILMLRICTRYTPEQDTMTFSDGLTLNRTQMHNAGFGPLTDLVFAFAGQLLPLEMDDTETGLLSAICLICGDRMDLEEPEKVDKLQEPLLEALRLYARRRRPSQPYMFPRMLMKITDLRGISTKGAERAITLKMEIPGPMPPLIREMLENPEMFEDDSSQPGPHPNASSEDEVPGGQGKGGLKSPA
# Method in brief: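 Gain-of-signal relative to DMSO is reported from fluorescent capillary electrophoresis of RT-PCR reporter products. These came from HepG2 cells expressing transfected RARg-GAL4 chimeras with UAS reporters, harvested 24 h after dosing.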
# [4] = target: human RAR-related Orphan Receptor beta (RORb), RORB (gene 6096) (UniProt Q92753); assay: ATG_RORb_TRANS: Attagene TRANS-FACTORIAL HepG2 Assay for human RAR-related Orphan Receptor beta (RORb) (AID 2283010)
# Chain of human RAR-related Orphan Receptor beta (RORb), RORB (gene 6096) (Q92753 whole entry, looked up, the tested form may be a part): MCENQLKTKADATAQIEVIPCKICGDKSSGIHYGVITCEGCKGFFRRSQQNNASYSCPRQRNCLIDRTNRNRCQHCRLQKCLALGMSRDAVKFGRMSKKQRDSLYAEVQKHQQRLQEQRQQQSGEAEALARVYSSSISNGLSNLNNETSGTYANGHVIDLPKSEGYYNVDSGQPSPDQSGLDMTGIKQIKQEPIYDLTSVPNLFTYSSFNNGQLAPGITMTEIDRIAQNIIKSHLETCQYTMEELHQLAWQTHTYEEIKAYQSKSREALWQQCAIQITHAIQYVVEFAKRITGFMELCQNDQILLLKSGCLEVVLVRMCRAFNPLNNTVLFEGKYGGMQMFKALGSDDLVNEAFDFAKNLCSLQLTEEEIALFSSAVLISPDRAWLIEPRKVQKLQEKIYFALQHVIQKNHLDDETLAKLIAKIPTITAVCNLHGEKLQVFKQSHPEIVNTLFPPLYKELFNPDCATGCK
# Method in brief: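 Multiplexed transcription-factor reporter assay: HepG2 cells transiently carrying NR-Gal4/GAL4-UAS constructs, 24 h treatment, mRNA quantified by RT-PCR plus capillary electrophoresis fluorescence; activity scored as induction over DMSO.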
# [5] = target: Peroxisome proliferator-activated receptor gamma (Homo sapiens) (UniProt P37231); assay: ATG_PPARg_TRANS: Attagene TRANS-FACTORIAL HepG2 Assay for human Peroxisome Proliferator-activated Receptor-gamma (PPARg) (AID 2283007)
# Chain of Peroxisome proliferator-activated receptor gamma (Homo sapiens) (P37231 whole entry, looked up, the tested form may be a part): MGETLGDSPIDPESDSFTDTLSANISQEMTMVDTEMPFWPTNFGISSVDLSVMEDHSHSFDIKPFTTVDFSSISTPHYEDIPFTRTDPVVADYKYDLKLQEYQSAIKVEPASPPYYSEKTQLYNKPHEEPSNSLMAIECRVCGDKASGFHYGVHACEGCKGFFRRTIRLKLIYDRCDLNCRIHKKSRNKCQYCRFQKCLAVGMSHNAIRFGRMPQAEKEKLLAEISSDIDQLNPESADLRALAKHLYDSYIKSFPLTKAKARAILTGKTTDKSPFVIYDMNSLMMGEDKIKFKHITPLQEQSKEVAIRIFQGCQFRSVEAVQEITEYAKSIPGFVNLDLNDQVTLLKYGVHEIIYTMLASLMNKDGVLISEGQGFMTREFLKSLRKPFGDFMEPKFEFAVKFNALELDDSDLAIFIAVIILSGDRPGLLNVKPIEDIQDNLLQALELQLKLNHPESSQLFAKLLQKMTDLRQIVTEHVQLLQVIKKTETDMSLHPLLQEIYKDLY
# Method in brief: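 Chimeric NR-Gal4 transactivation is measured in transiently transfected HepG2 cells by reporter mRNA induction at 24 h. Detection uses RT-PCR with fluorescent labelling and capillary electrophoresis; DMSO defines baseline.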
# [6] = target: human Retinoic Acid Receptor beta (RARb), RARB (gene 5915) (UniProt P10826); assay: ATG_RARb_TRANS: Attagene TRANS-FACTORIAL HepG2 Assay for human Retinoic Acid Receptor beta (AID 2283004)
# Chain of human Retinoic Acid Receptor beta (RARb), RARB (gene 5915) (P10826 whole entry, looked up, the tested form may be a part): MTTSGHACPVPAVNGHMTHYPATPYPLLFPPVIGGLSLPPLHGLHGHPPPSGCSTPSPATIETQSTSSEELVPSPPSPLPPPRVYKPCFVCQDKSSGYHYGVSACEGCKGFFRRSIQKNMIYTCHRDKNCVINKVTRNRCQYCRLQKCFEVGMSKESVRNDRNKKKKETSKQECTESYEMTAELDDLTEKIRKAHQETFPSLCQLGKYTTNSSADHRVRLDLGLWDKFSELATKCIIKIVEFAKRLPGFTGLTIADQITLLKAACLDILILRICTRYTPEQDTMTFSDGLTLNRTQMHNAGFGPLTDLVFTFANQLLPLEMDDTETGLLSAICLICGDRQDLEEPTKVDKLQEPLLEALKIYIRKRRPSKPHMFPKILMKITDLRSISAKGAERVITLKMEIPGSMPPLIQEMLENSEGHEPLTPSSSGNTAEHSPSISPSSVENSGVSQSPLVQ
# Method in brief: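 Induction of reporter mRNA from a chimeric RARb-Gal4 construct was measured by RT-PCR, FAM labelling, HpaI digestion and capillary electrophoresis. Measurements followed 24 h compound treatment of transiently transfected human HepG2 liver cells, with DMSO as baseline.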
# [7] = target: Retinoic acid receptor alpha (Homo sapiens) (UniProt P10276); assay: ATG_RARa_TRANS: Attagene TRANS-FACTORIAL HepG2 Assay for human Retinoic Acid Receptor alpha (RARa) (AID 2283005)
# Chain of Retinoic acid receptor alpha (Homo sapiens) (P10276 whole entry, looked up, the tested form may be a part): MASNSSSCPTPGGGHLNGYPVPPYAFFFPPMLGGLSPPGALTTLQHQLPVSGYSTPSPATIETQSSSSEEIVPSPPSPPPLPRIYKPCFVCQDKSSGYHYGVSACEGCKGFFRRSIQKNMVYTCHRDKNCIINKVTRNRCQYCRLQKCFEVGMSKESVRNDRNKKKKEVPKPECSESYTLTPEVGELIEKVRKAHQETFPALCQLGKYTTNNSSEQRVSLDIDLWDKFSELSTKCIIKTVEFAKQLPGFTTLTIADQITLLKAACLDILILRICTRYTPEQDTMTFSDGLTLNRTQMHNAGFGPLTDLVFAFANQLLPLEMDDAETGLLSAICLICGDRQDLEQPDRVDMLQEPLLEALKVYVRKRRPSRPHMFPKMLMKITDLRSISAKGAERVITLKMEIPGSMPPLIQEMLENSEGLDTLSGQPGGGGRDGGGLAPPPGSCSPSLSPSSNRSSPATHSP
# Method in brief: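 HepG2 transiently transfected with multiplex GAL4-UAS reporter units including a human RARa–GAL4 chimera; 24 h compound exposure. Reporter mRNA quantified by RT-PCR, 6-FAM labeling and capillary electrophoresis; gain of signal versus DMSO.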
# [8] = read-out: Intercellular Adhesion Molecule 1 (ICAM1), ICAM1 (gene 3383); assay: BSK_3C_ICAM1: BioMAP Diversity Plus: 3C Assay for Intercellular Adhesion Molecule 1 (ICAM1) Biomarker Activity (AID 2283003; active means hit-call score of the fitted dose curve at least 0.9, where 1 is the maximum; inactive means score below 0.9); conditions: primary human endothelial cells (HUVEC); actives raise or lower the signal
# Method in brief: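 Using DMSO as baseline, bidirectional curve fitting was applied to ICAM-1 ELISA signals from HUVEC in the 3C system, measured 24 h after compound addition.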
# [9] = BSK_3C_Proliferation: Cell Proliferation Assessment in the BioMAP Diversity Plus: 3C Assay (AID 2283006; active means hit-call score of the fitted dose curve at least 0.9, where 1 is the maximum; inactive means score below 0.9); conditions: primary human endothelial cells (HUVEC)
# Method in brief: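 Measured here: sulforhodamine B (0.1%) staining of TCA-fixed sub-confluent umbilical vein endothelial cultures 48 h post-dosing, absorbance 560 nm. DMSO served as negative control and baseline; both signal gain and loss were modelled.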
smiles,measurement,setting,value
O=S1(=O)OC(c2ccc(O)cc2)(c2ccc(O)cc2)c2ccccc21,outcome,[1],inactive
same,outcome,[2],inactive
CC(=O)OC(C)C,outcome,[1],inactive
same,outcome,[2],inactive
same,outcome,[3],inactive
C=C1C2CCC(C2)C1(C)C (stereo not given),outcome,[1],inactive
same,outcome,[3],inactive
same,outcome,[4],inactive
Cc1oncc1C(=O)Nc1ccc(C(F)(F)F)cc1,outcome,[1],inactive
same,AC50,[5],41.1 µM (active)
same,outcome,[3],inactive
CC[C@H]1OC(=O)[C@H](C)[C@@H](O[C@H]2C[C@@](C)(OC)[C@@H](O)[C@H](C)O2)[C@H](C)[C@@H](O[C@@H]2O[C@H](C)C[C@H](N(C)C)[C@H]2O)[C@](C)(O)C[C@@H](C)C(=NOCOCCOC)[C@H](C)[C@@H](O)[C@]1(C)O,outcome,[6],inactive
same,outcome,[7],inactive
CCCCCCCCCCc1ccccc1,outcome,[1],inactive
same,outcome,[5],inactive
same,outcome,[2],inactive
same,outcome,[4],inactive
CCCCCCCCc1ccc(Nc2ccc(CCCCCCCC)cc2)cc1,outcome,[8],inactive
same,outcome,[6],inactive
same,outcome,[7],inactive
same,outcome,[9],inactive
same,AC50,[2],1.68 µM (active)
same,outcome,[3],inactive
CC(=O)OCCC1CCCCC1,outcome,[1],inactive
same,outcome,[2],inactive
CO[Si](OC)(OC)c1ccccc1,outcome,[8],inactive
same,outcome,[9],inactive
Nc1ccc(Oc2ccc(N)c(N)c2)cc1,outcome,[1],inactive
same,AC50,[5],60.1 µM (active)
same,outcome,[2],inactive
same,outcome,[3],inactive
CCCCCCCC(C)=O,outcome,[1],inactive
same,outcome,[3],inactive
c1c[nH]cn1,outcome,[6],inactive
same,outcome,[7],inactive
same,outcome,[5],inactive
same,outcome,[3],inactive
same,outcome,[4],inactive
Cc1cc(C)c(C)c(C)c1,outcome,[1],inactive
same,outcome,[5],inactive
same,outcome,[2],inactive
same,outcome,[3],inactive
same,outcome,[4],inactive
O=C1c2ccccc2C(=O)C1c1nc2ccccc2c(Br)c1O,outcome,[1],inactive
same,AC50,[5],11.5 µM (active)
same,outcome,[4],inactive
CCN(Cc1cccc(S(=O)(=O)O)c1)c1ccc(C(=C2C=CC(=[N+](CC)Cc3cccc(S(=O)(=O)[O-])c3)C=C2)c2ccccc2)cc1,outcome,[1],inactive
same,AC50,[5],31.1 µM (active)
same,outcome,[2],inactive
same,outcome,[4],inactive
CCCCC(CC)COCC1CO1 (stereo not given),outcome,[8],inactive
same,outcome,[9],inactive
same,outcome,[5],inactive
same,outcome,[2],inactive
Cc1ccc2c(c1)C(=O)c1ccccc1C2=O,outcome,[1],inactive
same,AC50,[5],15.1 µM (active)
same,AC50,[2],6.18 µM (active)
same,outcome,[3],inactive
CC1(C)S[C@@H]2[C@H](NC(=O)COc3ccccc3)C(=O)N2[C@H]1C(=O)O,outcome,[1],inactive
same,outcome,[4],inactive
NCCCN1CCN(CCCN)CC1,outcome,[1],inactive
same,outcome,[2],inactive
same,outcome,[3],inactive
CCCCNc1ccc(NCCCC)c2c1C(=O)c1ccccc1C2=O,outcome,[8],inactive
same,outcome,[9],inactive
same,outcome,[5],inactive
same,outcome,[2],inactive
CC(C)=CCC[C@H](C)CCO,outcome,[1],inactive
same,outcome,[2],inactive
CCOC(=O)CC,outcome,[1],inactive
same,outcome,[2],inactive
ON(Cc1ccccc1)Cc1ccccc1,outcome,[1],inactive
same,AC50,[2],17.2 µM (active)
same,outcome,[3],inactive
CC(C)(C)c1ccc(-c2ccc(C(C)(C)C)cc2)cc1,outcome,[1],inactive
same,outcome,[2],inactive
SCCc1cnccn1,outcome,[2],inactive
O=C(O)C(c1ccc(Cl)cc1)c1ccc(Cl)cc1,outcome,[2],inactive
C1CN(SSN2CCOCC2)CCO1,outcome,[5],inactive
same,outcome,[2],inactive
